# Active and inactive are the calls of the source. The calls were made as follows: active = hit-call score of the fitted dose curve at least 0.9, where 1 is the maximum; inactive = score below 0.9.
# Target: Hepatocyte nuclear factor 6 (Homo sapiens) (UniProt Q9UBC0)
# Assay: ATG_HNF6_CIS: Attagene CIS-FACTORIAL HepG2 Assay for human Hepatocyte Nuclear Factor 6 (HNF6) (AID 2282952)
# Conditions: HepG2 Attagene cis-factorial HNF6 reporter transcription; actives raise or lower the signal
# Experimental: ATG_CIS is a cell-based, multiplexed-readout assay that uses HepG2, a human liver cell line, with measurements taken at 24 hours after chemical dosing in a 24-well plate.ATG_HNF6_CIS is one of 52 assay component(s) measured or calculated from the ATG_CIS assay. It is designed to make measurements of mRNA induction, a form of inducible reporter, as detected with fluorescence intensity signals by Reverse transcription polymerase chain reaction (RT-PCR) and Capillary electrophoresis technology.Data from the assay component ATG_HNF6_CIS was analyzed into 1 assay endpoint. This assay endpoint, ATG_HNF6_CIS, was analyzed with bidirectional fitting relative to DMSO as the negative control and baseline of activity. Using a type of inducible reporter, measures of mRNA for gain or loss-of-signal activity can be used to understand the reporter gene at the transcription factor-level as they relate to the gene ONECUT1. Furthermore, this assay endpoint can be referred to as a primary readout, because this assay has produced multiple assay endpoints where this one serves a reporter gene function. To generalize the intended target to other relatable targets, this assay endpoint is annotated to the dna binding intended target family, where the subfamily is homeobox protein.
# Human liver HepG2 cells are transiently transfected with multiple reporter transcription units (MRTUs) in 6-well plates using FuGene 6 reagent (Roche; 3 ml FuGene/1 mg DNA). The MRTU constructs are regulated by a cis-regulating element (promoter). […] A major difference between the CIS and TRANS system is that in CIS activities of endogenous TFs are measured, whereas the TRANS assay evaluates changes in activities of exogenous, chimeric NR-Gal4 proteins. […] At the end of 24 hour incubation, total RNA was isolated using TriZol reagent (Invitrogen). The isolated RNA is then reverse-transcribed using oligo(dT) primer and Mo-MLV reverse transcriptase (Invitrogen) with DNAse I (Ambion) treatment for 30 min. The one-tenth of the produced cDNA was amplified by PCR using Taq DNA polymerase (Invitrogen) and two reporter sequence-specific primers. The PCR products were fluorescently labeled by primer extension with 6-arboxyfluorescein (6-FAM) 5'-labeled reporter sequence-specific primer (2 min at 95 C, 20 s at 68 C and 10 min at 72 C) and these products were digested with 5U of HpaI (New England Biolabs) for 2h at 37 C. The fragments were purified using Qiaquick PCR columns (Qiagen), analyzed on an ABI 3130xL genetic analyzer (Applied Biosystems) with peak positions identified by using a set of X-rhodamine (ROX)-labeled MapMarker1000 molecular weight standards (BioVentures). The raw capillary electrophoresis data was processed using Attagraph software (Attagene).
# Hepatocyte nuclear factor 6 (Homo sapiens), sequence (Q9UBC0 whole entry, looked up): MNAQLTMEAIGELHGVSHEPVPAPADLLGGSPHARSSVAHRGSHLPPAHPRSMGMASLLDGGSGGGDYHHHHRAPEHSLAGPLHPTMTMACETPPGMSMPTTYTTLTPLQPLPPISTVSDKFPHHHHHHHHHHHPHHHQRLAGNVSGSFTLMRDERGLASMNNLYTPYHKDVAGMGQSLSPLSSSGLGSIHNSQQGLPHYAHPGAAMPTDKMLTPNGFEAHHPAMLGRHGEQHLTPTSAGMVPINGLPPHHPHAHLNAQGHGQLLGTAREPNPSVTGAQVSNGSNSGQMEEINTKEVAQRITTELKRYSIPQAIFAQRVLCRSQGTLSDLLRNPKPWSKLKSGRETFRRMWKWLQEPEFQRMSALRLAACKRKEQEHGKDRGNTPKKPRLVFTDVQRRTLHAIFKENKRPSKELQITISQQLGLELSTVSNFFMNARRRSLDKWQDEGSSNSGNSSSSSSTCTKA
SMILES,outcome,AC50
CCN(CC)c1cccc(C)c1,inactive,–
O=C1CCCCCCCCCCCN1,inactive,–
COc1cc(O)c(C(=O)c2ccccc2)cc1S(=O)(=O)O,inactive,–
O=C(O)C1CCC(C(=O)O)CC1 (stereo not given),inactive,–
COc1cc(C)ccc1O,inactive,–
CCCCCCCCCCCCCCCCCCOS(=O)(=O)O,–,19.5 µM (active)
CCc1cccc(C)c1N(C(=O)CS(=O)(=O)O)C(C)COC (stereo not given),inactive,–
CC1=CC=C(C(C)C)CC1,inactive,–
C=C1C[C@H]2[C@@H]3C=C(C)C4=CC(=O)CC[C@]4(C)[C@H]3CC[C@]2(C)[C@@]1(OC(C)=O)C(C)=O,inactive,–
CCCSSCCC,inactive,–
C=CCNCC=C,inactive,–
CCC[Si](OC)(OC)OC,inactive,–
CC(C)=CCl,inactive,–
O=C(Oc1ccccc1)c1ccccc1O,inactive,–
CCC(C)C(=O)OCCc1ccccc1 (stereo not given),inactive,–
Cn1ccnc1,inactive,–
CC(C)CC(=O)OCc1ccccc1,inactive,–
CCCc1ccc(O)c(OC)c1,inactive,–
O=C1CCCCC1C1CCCCC1 (stereo not given),inactive,–
CC/C=C\CCOC(=O)c1ccccc1O,inactive,–

SMILES,outcome,AC50
C=C(C)OC(C)=O,inactive,–
CCC(C)(O)CCCC(C)C (stereo not given),inactive,–
CCCCCC(=O)OCC,inactive,–
CC(Cl)COP(=O)(OCC(C)Cl)OCC(C)Cl (stereo not given),inactive,–
CCOC(=O)c1ccc(C)cc1,inactive,–
COc1nccnc1CC(C)C,inactive,–
CC(C)CO,inactive,–
CC(c1cc(C(C)(C)C)cc(C(C)(C)C)c1O)c1cc(C(C)(C)C)cc(C(C)(C)C)c1O,inactive,–
CCc1cccc(C)c1N,inactive,–
Cc1noc(NS(=O)(=O)c2ccc(N)cc2)c1C,inactive,–
O=C(O)c1ccc2c(c1)C(=O)OC2=O,inactive,–
CC(=O)OCc1ccccc1,inactive,–
C1CCSC1,inactive,–
Cc1cc(=O)[nH]c(=O)[nH]1,inactive,–
CCC(C)c1ccccc1 (stereo not given),inactive,–
CCCCCCCCCCCCC,inactive,–
CCCCc1ccc(Cl)cc1,inactive,–
CC(C)OC(=O)c1ccccc1,inactive,–
CCCCC(=O)O,inactive,–
CCCCCCOC(=O)CCCCC(=O)OCCCCCC,inactive,–

# — PubChem BioAssay (EPA / NIEHS)
